Our source for the binding signal values is paper PMC7862700, “An all-to-all approach to the identification of sequence-specific readers for epigenetic DNA modifications on cytosine”.

Experiment in all cases: DAPPL (digital affinity profiling via proximity ligation, sequencing); 10 mM Tris-HCl pH 7.5, 50 mM NaCl, 1 mM DTT, 4% glycerol, room temperature, 30 min; GST-TFs on glutathione beads, 16-mer random dsDNA library, 0.1% formaldehyde crosslink after washing; high values mean tight binding
Common to all, as to settings: protein: recombinant; tags: N-terminal GST; dsDNA, one strand shown

The target of one test is T1, EHF (Homo sapiens, UniProt Q9NZC4 1-300).
T1 sequence: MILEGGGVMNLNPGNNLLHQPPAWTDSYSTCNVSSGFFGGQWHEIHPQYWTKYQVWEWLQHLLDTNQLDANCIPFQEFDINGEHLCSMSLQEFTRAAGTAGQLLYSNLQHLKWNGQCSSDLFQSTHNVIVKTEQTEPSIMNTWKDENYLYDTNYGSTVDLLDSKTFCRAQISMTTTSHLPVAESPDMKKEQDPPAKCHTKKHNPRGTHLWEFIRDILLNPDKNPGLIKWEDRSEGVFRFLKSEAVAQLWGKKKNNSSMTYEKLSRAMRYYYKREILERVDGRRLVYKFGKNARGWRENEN
In outline:
(§1)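 The binding signal reported is, for every hexamer, its read frequency for a factor over its read frequency for the tag-only sample. Reads came from pools of yeast-expressed, GST-fused human transcription factors on glutathione beads, barcoded with DNA and mixed with that sample, which were incubated with 200 nmole of a random double-stranded 16-mer DNA library in Tris/NaCl/DTT/glycerol buffer at room temperature for 30 min. After washing, the pools were crosslinked with 0.1% formaldehyde, proximity-ligated with BsaI/T4 ligase for 1 h at 37 °C, PCR-amplified and sequenced on an Illumina NextSeq500.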

Another test deals with ETV5 (Homo sapiens, UniProt P41161 1-510). In a few lines: as §1
Another test deals with T2, ETV2 (Homo sapiens, UniProt O00321 1-342).
T2 sequence: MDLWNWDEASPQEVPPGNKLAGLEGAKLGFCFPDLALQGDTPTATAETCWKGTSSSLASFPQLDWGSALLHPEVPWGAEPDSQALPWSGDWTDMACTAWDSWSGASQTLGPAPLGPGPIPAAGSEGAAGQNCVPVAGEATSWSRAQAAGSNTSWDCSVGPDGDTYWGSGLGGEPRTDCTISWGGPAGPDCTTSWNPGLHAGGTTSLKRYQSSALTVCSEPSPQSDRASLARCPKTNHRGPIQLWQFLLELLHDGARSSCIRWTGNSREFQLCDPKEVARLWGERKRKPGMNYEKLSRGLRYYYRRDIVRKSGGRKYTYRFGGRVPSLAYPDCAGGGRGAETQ
In a few lines: as §1

The target of the next test is T3, ELF3 (Homo sapiens, UniProt P78545 1-371).
T3 sequence: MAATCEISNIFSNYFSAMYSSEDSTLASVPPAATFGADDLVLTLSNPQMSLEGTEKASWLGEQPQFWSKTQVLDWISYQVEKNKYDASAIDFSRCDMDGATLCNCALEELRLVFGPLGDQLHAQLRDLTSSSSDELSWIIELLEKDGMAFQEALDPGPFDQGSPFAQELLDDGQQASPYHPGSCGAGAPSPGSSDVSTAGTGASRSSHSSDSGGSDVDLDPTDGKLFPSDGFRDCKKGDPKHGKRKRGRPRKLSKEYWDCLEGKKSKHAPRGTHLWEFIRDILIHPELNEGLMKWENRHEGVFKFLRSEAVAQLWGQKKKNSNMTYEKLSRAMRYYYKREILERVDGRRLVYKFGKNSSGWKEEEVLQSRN
In outline:
as §1

Another test addresses T4, ERF (Homo sapiens, UniProt P50548 1-548).
T4 sequence: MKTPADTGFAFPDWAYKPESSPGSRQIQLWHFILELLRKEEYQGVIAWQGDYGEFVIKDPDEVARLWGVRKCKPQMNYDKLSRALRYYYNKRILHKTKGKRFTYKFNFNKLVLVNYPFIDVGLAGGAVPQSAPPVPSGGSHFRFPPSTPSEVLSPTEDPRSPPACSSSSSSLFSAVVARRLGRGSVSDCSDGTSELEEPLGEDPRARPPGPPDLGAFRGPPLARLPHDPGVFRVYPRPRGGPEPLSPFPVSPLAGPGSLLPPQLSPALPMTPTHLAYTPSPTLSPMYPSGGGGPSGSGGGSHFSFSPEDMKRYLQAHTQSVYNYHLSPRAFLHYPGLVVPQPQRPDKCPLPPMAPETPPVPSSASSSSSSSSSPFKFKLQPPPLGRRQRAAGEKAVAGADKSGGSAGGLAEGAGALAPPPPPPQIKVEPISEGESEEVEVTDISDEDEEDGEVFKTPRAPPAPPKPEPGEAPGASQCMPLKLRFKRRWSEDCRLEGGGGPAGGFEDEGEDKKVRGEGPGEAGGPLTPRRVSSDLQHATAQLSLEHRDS
In outline:
as §1

Another test has as its target T5, ETS2 (Homo sapiens, UniProt P15036 1-469).
T5 sequence: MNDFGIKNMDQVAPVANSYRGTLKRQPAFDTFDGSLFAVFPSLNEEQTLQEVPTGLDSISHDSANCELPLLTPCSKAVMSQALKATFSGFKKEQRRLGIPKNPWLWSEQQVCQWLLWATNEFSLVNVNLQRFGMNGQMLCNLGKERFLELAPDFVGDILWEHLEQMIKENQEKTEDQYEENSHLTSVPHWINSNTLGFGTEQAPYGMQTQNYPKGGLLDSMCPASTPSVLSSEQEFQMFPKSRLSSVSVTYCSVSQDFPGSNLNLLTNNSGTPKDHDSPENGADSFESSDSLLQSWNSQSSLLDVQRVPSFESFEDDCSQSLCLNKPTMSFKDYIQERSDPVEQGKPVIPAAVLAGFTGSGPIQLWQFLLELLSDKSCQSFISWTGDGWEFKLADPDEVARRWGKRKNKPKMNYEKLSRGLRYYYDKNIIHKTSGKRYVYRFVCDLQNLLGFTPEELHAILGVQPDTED
In a few lines: as §1

The next test addresses T6, ETV7 (Homo sapiens, UniProt Q9Y603 1-341).
T6 sequence: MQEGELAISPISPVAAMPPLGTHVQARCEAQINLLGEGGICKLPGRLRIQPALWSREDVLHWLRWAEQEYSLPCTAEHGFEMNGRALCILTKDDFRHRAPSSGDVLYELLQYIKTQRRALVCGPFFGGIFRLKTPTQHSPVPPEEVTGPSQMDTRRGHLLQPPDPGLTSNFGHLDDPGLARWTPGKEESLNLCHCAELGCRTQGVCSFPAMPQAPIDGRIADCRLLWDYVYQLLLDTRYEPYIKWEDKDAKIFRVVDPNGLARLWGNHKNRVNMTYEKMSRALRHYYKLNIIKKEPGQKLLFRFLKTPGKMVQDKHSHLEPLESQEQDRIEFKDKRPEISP
In outline:
as §1

Chain of ETV5 (P41161 whole entry): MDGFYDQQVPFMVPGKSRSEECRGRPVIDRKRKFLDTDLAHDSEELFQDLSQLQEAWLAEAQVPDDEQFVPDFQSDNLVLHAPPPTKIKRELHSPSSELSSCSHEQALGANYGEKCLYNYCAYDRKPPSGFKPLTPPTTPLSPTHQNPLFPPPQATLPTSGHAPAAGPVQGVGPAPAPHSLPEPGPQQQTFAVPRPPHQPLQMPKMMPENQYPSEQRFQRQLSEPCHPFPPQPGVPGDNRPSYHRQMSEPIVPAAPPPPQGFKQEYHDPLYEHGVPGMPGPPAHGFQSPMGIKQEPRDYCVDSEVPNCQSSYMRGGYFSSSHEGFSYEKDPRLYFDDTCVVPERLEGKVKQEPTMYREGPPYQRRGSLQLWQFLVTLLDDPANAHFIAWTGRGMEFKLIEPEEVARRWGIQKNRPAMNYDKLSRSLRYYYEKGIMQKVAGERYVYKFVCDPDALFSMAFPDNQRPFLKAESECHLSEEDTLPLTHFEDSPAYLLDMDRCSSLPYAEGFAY

For the sequence CGAACG, the binding signal was 1 fold enrichment (6-mer frequency, TF over GST control) in the test with EHF; 1.03 fold enrichment (6-mer frequency, TF over GST control) with ETV5; 1.09 fold enrichment (6-mer frequency, TF over GST control) in the test with ETV2; 1.05 fold enrichment (6-mer frequency, TF over GST control) in the test with ELF3; 1.11 fold enrichment (6-mer frequency, TF over GST control) with ERF; 1.03 fold enrichment (6-mer frequency, TF over GST control) in the test with ETS2. In addition, the binding signal with ETV7 is 1.02 fold enrichment (6-mer frequency, TF over GST control).
